Results as given in PubChem BioAssay (Tox21).
Inconclusive results are not listed. Values without a mark were called inactive. Calls come from the whole dose curve; as a rule, active = well fitted cell-killing curve with a large enough effect in the repeat runs; inconclusive = weak or mixed curves, or effect the other way; inactive = no such curve, though single readings can be large or run the other way.

Test: qHTS assay to identify small molecule antagonists of the retinoid-related orphan receptor gamma (ROR-gamma) signaling pathway - cell viability counter screen (AID 1159520); note: nearly all actives have a fitted effect of over 50% in size
Conditions: Tet-on RORgamma CHO cells viability, ATP luminescence, 16 h; series mostly up to 92.4 µM; activity, negative = cytotoxicity: at the top concentration
Method in brief: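 Tet-on ROR gamma CHO cells were given compounds for 2 hr, then doxycycline hyclate at 1 uM final, and incubated 16 hr at 37 C. Viability was measured as ATP content by CellTiter-Glo luminescence.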
% is set by controls: 0 for no effect and ±100 for the full control effect.

Compound	activity, negative = cytotoxicity
O=[N+]([O-])c1cncn1CCN1CCOCC1	5.21% [at 42.5 µM]
C[C@H]1[C@H](NC(=O)/C(=N/OC(C)(C)C(=O)O)c2csc(N)n2)C(=O)N1S(=O)(=O)O (stereo in doubt)	2.73% [at 42.5 µM]
C1CCC2(CCCCO2)OC1	1.33%
CC(CC=O)CC(C)(C)C (stereo not drawn)	1.02%
CC1=CCC(O)(C(C)C)CC1 (stereo not drawn)	1.93%
O=C(O)CNC(=O)c1ccccc1	1.86% [at 42.5 µM]
[Ca+2]	2.49%
Cc1cccc(C)c1NC(=O)CC12CCCN1CCC2	5.77% [at 42.5 µM]
CCN1C=CN(C)C1C (stereo not drawn)	-4.66%
CC1CCC(CO)CC1 (stereo not drawn)	2.84%
CCC(C)(CCCC(C)C)OC(C)=O (stereo not drawn)	8.31%
Nc1ccn([C@@H]2O[C@H](CO)[C@@H](O)C2O)c(=O)n1 (stereo partly drawn)	5.79%
O=C1NC(=O)C2CC=CCC12 (stereo not drawn)	2.84%
C[N+]1(C)[C@@H]2CC(OC(=O)[C@H](CO)c3ccccc3)C[C@H]1[C@@H]1O[C@@H]12 (stereo partly drawn)	1.08% [at 42.5 µM]
CC(C)c1ccc2ncccc2c1	3.51%
CCCCN1C=CN(C)C1	1.65% [at 19 µM]
CCCCOC(=O)CCC(C)=O	9.33%
COc1cc(C(=O)OC(COCCC(C)C)CN2CCOCC2)cc(OC)c1OC (stereo not drawn)	2% [at 42.5 µM]
O=C(CO)[C@@H](O)[C@H](O)[C@@H](O)CO	3.8% [at 42.5 µM]
CN(C)CCCCCCN(C)C	-9.97%
CCCC(=O)O[C@]1(C(=O)CC)CC[C@H]2[C@@H]3CCC4=CC(=O)CC[C@]4(C)[C@H]3[C@@H](O)C[C@@]21C	-0.642% [at 42.5 µM]
C=C(C)C(=O)OCCOCCOCCOCCOC(=O)C(=C)C	1.38%
O=C(O)Cc1csc(-c2ccc(Cl)cc2)n1	1.36% [at 42.5 µM]
